The structures appear in SMILES notation. Hit rate of the full screen: of about 52,000 compounds, about 1,700 (3.3%) were called active. Shown is part of a subset that was picked to be rich in actives. Unmarked numbers belong to inactive results. No stated cut-off is given here; in the data, active means survival mostly below about 52% (no sharp cut-off); inactive means mostly above about 56%.

The test system of the assay is Wild type. Nature of the assay: S. aureus survival, RN4220 and DeltatarO strains – OD600, teichoic acid synthesis inhibitors, primary screen (AID 463173). As to conditions: S. aureus RN4220 wild type/DeltatarO growth, OD600, 18 h, active compounds read low, screened at 18.75 µg/mL (by protocol).
Consider `Cc1oc2c(C)c3oc(=O)c(CC(=O)N4CCCCC4)c(C)c3cc2c1C`, for which the survival was 83%.
With `COc1ccc(CCNC(=O)c2ccc3nc(CCc4ccccc4)oc3c2)cc1OC` the figure was 10% (active); with `CCn1nnc2cc(C(=O)Nc3ccc(OC)cc3)ccc21`, 73%.
With `Cc1cc(Nc2cccc(C(F)(F)F)c2)nc2ccc(NC(=O)Cc3ccc(Cl)cc3)cc12` the figure was 78%; with `Cc1ccc(-c2nc(Cn3c(=O)cc(-c4ccccc4)c4c(C)nn(C)c43)c(C)o2)cc1`, 120%.
Then `O=[N+]([O-])c1ccc(S(=O)(=O)N2CCn3cccc3C2c2ccccc2F)cc1` (stereo not drawn), with 132%.
On to `Cc1cccc(OCC(=O)Nc2ccc(Cl)c(-c3nc4ncccc4o3)c2)c1C`, for which the survival was 38%.
As to `COc1ccc(NC(=O)c2cc(C)nc3c2c(C)nn3-c2cccc(Cl)c2C)c(OC)c1`, the survival was 85%.
With `COc1nnc(-c2ccc(N3CCCCC3)c(NC(=O)c3ccc(C)cc3)c2)c2ccccc12` the figure was 36%.
As to `COc1ccc(-c2nc(S(=O)(=O)c3ccc(Cl)cc3)c(N3CCCCCC3)o2)cc1`, the survival is 64%.
As for `CCCn1c2ccccc2c2cnn(CC(=O)N3CCC(C(=O)OCC)CC3)c(=O)c21`, the survival was 87%.
As for `Cc1ccc(-c2cnc(NCc3c(F)cccc3Cl)n2C)cc1`, the survival is -12% (active).
Then `Cc1cccc(C2C=C(c3ccc(C)c(C)c3)Nc3nnnn32)c1` (stereo not drawn), with 1% (active); and `Cc1ccc(CNC(=O)CN2C(=O)CCc3cc(S(=O)(=O)N4CCCCC4)ccc32)cc1`, with 91%.
In the case of `COC(=O)c1scc(-c2ccc(C)cc2)c1S(=O)(=O)N1CCN(c2ccccc2)CC1`, the survival was 64%.
With `O=C(Cc1cccc([N+](=O)[O-])c1)NCc1nc2cccnc2n1Cc1ccc(F)cc1`, the survival was 133%.
For `Cc1ccc(N2CCN(S(=O)(=O)c3ccc4oc(=O)c5ncn(C)c5c4c3)CC2)c(C)c1`, the survival was 121%.
For `Cc1ccc(CCNC(=O)c2cc3c(s2)-c2ccccc2OC3)cc1`, the survival is 95%.
As to `COc1ccc(-c2nc3scc(CCNS(=O)(=O)c4ccccc4F)n3n2)cc1`, the survival is 57%.
Take `CCn1c(SCC#N)nnc1-c1ccc(S(=O)(=O)N2CCCC2)cc1`: the survival was 100%.
Take `Cc1nc2nc(SCC(=O)NCc3ccccc3)nn2c(C)c1Cc1ccccc1Cl`: the survival was 128%.
Take `Cc1sc2nc(CN(CCc3ccccc3)C(=O)c3ccco3)[nH]c(=O)c2c1C`: the survival was 100%.
On to `Cc1cc(C)cc(NC(=O)N2CCN(c3cc(-c4noc(C)n4)ccc3C)CC2)c1`, for which the survival is 76%.
In the case of `Fc1ccc(-n2ncc3c(Nc4ccc(Oc5ccc(Cl)cc5)cc4)ncnc32)cc1`, the survival is 85%.
On to `COc1ccc(C)cc1NC(=O)Cn1c(=O)cc(C)c2c(C)nn(C)c21`, for which the survival is 68%.
For `O=C(CSc1ncc2c(n1)-c1cc(Cl)ccc1N(Cc1ccccc1)S2(=O)=O)NCCc1ccccc1`, the survival was 113%.
Turning to `CC(C)c1cc(-c2nc(-c3cccc(Cl)c3)no2)n[nH]1`, the survival is 131%.
As to `CCCCC(CC)Cn1c(Oc2ccccc2)nc2c1c(=O)n(C)c(=O)n2C` (stereo not drawn), the survival is -2% (active).
Regarding `Cc1ccc(Cn2c(CO)cnc2SCC(=O)NCc2ccccc2Cl)cc1`, the survival was 80%.
For `CCOc1ccc(CCNC(=O)c2cc3c(s2)-c2c(C)cccc2OC3)cc1`, the survival was 90%.
As to `Cc1cc(Cl)ccc1NC(=O)CCCn1nc(C)c2c(C)n(-c3ccccc3)nc2c1=O`, the survival was 118%.
For `CC(C)Oc1ccc(CNC(=O)C2CCN(Cc3cc4ccccc4n3Cc3ccccc3)CC2)cc1`, the survival was 93%.
Take `COc1cccc(-c2cc(C(=O)N3CCN(c4ccc(F)cc4)CC3)no2)c1`: the survival was 78%.
Take `COc1ccccc1NC(=O)c1cnc(SCC(=O)N2CCOCC2)n(C)c1=O`: the survival was 77%.
Regarding `CCCCN(C)CCNC(=O)c1cc(-c2ccc(Cl)s2)nc2ccccc12`, the survival is 82%.
For `COC(=O)c1ccc(NC(=O)C(C)N2Cc3ccccc3C2=O)cc1` (stereo not drawn), the survival is 53%.
With `COc1cc2c(cc1OC)C(COc1ccccc1OC)N(C(=O)c1ccc(S(=O)(=O)N3CCCC3)cc1)CC2` (stereo not drawn), the survival was 0% (active).
For the compound `Cc1ccc(NC(=O)Cn2c(=O)n(Cc3ccco3)c(=O)c3sc4ccccc4c32)cc1C`, the survival is 126%.
`Cc1ccccc1Cn1c(=O)n(CCc2ccccc2)c(=O)c2ccccc21`: the survival is 4% (active).
`CCc1ccc(C(=O)c2cn(CC(=O)Nc3ccc4c(c3)OCCO4)c3ccc(C)cc3c2=O)cc1`: the survival is 84%.
With `Cc1ccc2nc(N(CCCN(C)C)C(=O)c3ccc(Br)s3)sc2c1` the figure was 90%; with `CCn1c(CNc2cccc(Cl)c2)nnc1SCc1ccccc1`, 105%; with `O=C(O)c1snc2c(=O)[nH]cnc12`, 105%.
Then `O=C(CC1N=C2c3ccccc3N=C(SCC(=O)Nc3cccc(Cl)c3)N2C1=O)NCc1cccs1` (stereo not drawn), with 82%; and `CC(=O)Nc1ccc(Nc2c3c(c(C#N)c4nc5ccccc5n24)CCC3)cc1`, with 100%.
Take `Oc1cccc(C(Nc2ccccn2)c2ccc3cccnc3c2O)c1Cl` (stereo not drawn): the survival is 76%.
With `CCN(c1ccccc1)S(=O)(=O)c1ccc(-c2cc(C)no2)s1`, the survival was 159%.
With `Cc1cc(C)c(NC(=O)Cn2c(=O)n(Cc3ccc(C(=O)NCc4ccc5c(c4)OCO5)cc3)c(=O)c3ccccc32)c(C)c1` the figure was 83%; with `C=CCC1Cc2ccccc2C(CC=C)N1` (stereo not drawn), 100%; with `COc1ccc(-c2noc(CCC(=O)N(C)c3cc(Cl)ccc3OC)n2)cc1`, 20%.
Turning to `CCOc1ccc(C2C(=O)N(C3CCCCC3)CC(=O)N2CCc2ccccc2)cc1OC` (stereo not drawn), the survival was 117%.
With `CCc1ccccc1NC(=O)c1ccc(Cn2nc(N3CCN(c4ccccc4)CC3)ccc2=O)o1`, the survival is 70%.
Take `COc1cccc(-c2cc(C(F)(F)F)nc(NCCc3ccc(OC)c(OC)c3)n2)c1`: the survival is 25%.
With `CCOC(=O)c1cc(-c2ccccc2)nn1Cc1ccccc1`, the survival was 2% (active).
With `COc1cccc(CNC(=O)CCn2c(=O)c3cccn3c3cccnc32)c1`, the survival was 87%.
Then `CCOC(=O)CSc1nc2cc3c(cc2c(=O)n1CCCC(=O)NCCc1ccc(OC)c(OC)c1)OCO3`, with -4% (active); and `Cc1ccc(C2=CC(c3ccc(Cl)cc3)n3nc(-c4ccc(C)cc4)nc3N2)cc1` (stereo not drawn), with 1% (active); and `O=C(/C=C/c1cn(CC(O)CN2CCCCCC2)c2ccccc12)c1ccccc1` (stereo not drawn), with 67%.
Take `COc1ccc(NC(=O)c2ccc3c(c2)c(C)c(C)n3Cc2ccc(F)cc2)c(OC)c1`: the survival was 59%.
As for `CCOC(=O)c1c(C)[nH]c(C)c1S(=O)(=O)N(C)CC(=O)Nc1ccc(C)c(N(C)C)c1`, the survival is 73%.
As for `Cc1ccc(CNC(=O)CN2N=C(c3ccc(C)cc3)CCC2=O)cc1`, the survival is 80%.
For the compound `Cc1cc(-n2c(C)nc3ccccc3c2=O)ccc1NC(=O)c1ccccc1[N+](=O)[O-]`, the survival is 88%.
Regarding `CCN(CC)CCCNC(=O)c1c(C)oc2ncnc(N3CCOCC3)c12`, the survival was 136%.
On to `COC(=O)c1c(NC(=O)COc2ccc(C)cc2Br)sc2c1CCCC2`, for which the survival is 44%.
Turning to `COc1ccccc1NC(=O)CCn1nc(-c2ccccc2OC)c2c(C)cc(C)nc21`, the survival was 111%.
Consider `O=C(NCc1ccccc1)c1nc(S(=O)(=O)Cc2ccc(F)cc2)ncc1Cl`, for which the survival was -5% (active).
With `CCOc1ccc(-n2c(SCC(=O)N3CCCC3)nc3c([nH]c4ccccc43)c2=O)cc1` the figure was 73%.
Regarding `CCS(=O)(=O)NCC(c1ccco1)N1CCN(c2ccccc2)CC1` (stereo not drawn), the survival is 89%.
Turning to `Cc1cc(NS(=O)(=O)c2ccc3nc(-c4ccccc4)[nH]c3c2)ccc1Br`, the survival was -4% (active).
`Cc1ccc2[nH]cc(C(c3ccccc3)c3ccc(Cl)s3)c2c1` (stereo not drawn): the survival is 18%.
Consider `CCCNC(=O)c1cc2n(n1)CCCN(Cc1ccc(C)cc1)C2=O`, for which the survival is 129%.
For the compound `CCCN(C(=O)c1cc2c(Cl)nc3ccccc3c2s1)c1cccc(C)c1`, the survival was 1% (active).
`Cc1ccc2sc(N3CCN(C(=O)CCS(=O)(=O)c4ccc(Cl)cc4)CC3)nc2c1C`: the survival was 75%.
On to `COc1ccc(OCCn2c(NC(=O)c3ccc(OC)cc3)nc3ccccc32)cc1`, for which the survival was -13% (active).
With `COc1ccccc1Nc1nc2ccc(Cl)cc2nc1-n1nc(C)cc1C`, the survival was 138%.
Turning to `O=C(Cn1cnc2nc3c(cc2c1=O)CCCC3)Nc1ccc(F)cc1Cl`, the survival was 72%.
Regarding `COc1cc(-c2nc(-c3ccccc3)c(-c3ccc(Br)cc3)[nH]2)cc(OC)c1O`, the survival is 5% (active).
Turning to `COc1ccc(CNC(=O)c2cc3c(s2)-c2ccccc2OC3)cc1`, the survival was 92%.
As to `COc1ccc(CNCCSc2nnnn2-c2ccccc2)cc1`, the survival is 83%.
For the compound `CCCCCOC(=O)CSc1ncnc2c1sc1nc(N3CCOCC3)c3c(c12)CCCC3`, the survival was 61%.
With `Cc1cccc(/C=N/NC(=O)c2ccccn2)c1O` the figure was 18%; with `CCCN(CCC)C(=O)Cn1c(=O)n(Cc2ccc(C(=O)NCCc3ccc(Cl)cc3)cc2)c(=O)c2ccccc21`, 113%.
Turning to `NC(=O)CSc1nnc(CNc2ccc(Cl)cc2)n1Cc1ccccc1`, the survival is 125%.
`CCOC(=O)c1cnc2ccc(Cl)cc2c1Nc1ccc(N2CCOCC2)cc1`: the survival is 0% (active).
With `N#CCOc1nc(OCC#N)nc(OCC#N)n1`, the survival was -1% (active).
Take `CCOc1ccccc1CNC(=O)CCc1c(C)nn(-c2ccc(N3CCCC3)nn2)c1C`: the survival is 71%.
Regarding `CCN(Cc1ccccc1)S(=O)(=O)c1ccc(F)c(C(=O)Nc2cc(C(F)(F)F)ccc2Cl)c1`, the survival is -1% (active).
Take `COc1ccc(S(=O)(=O)c2cn(C)c3ccc(C)cc3c2=O)cc1`: the survival was 82%.
With `CCn1c(SCc2ccccc2)nnc1C1CCCCC1`, the survival was 106%.
Take `O=C(CSc1ncccn1)NCCC1=CCCCC1`: the survival was 112%.
In the case of `OCc1nc2ccccc2n1Cc1c(F)cccc1Cl`, the survival was 98%.
For the compound `COc1ccccc1NC(=O)Cn1nnc(C(=O)Nc2ccccc2Br)c1N`, the survival was 85%.
As to `COCCn1c(C)cc(O)c(C(c2ccccc2)N2CCN(CCO)CC2)c1=O` (stereo not drawn), the survival was 0% (active).
